Measurements taken from PubChem BioAssay (NCI).
About 83,000 compounds went through this panel and 20% of them were active in at least one assay; those are over-represented in the sample as a whole.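 Treatment: one concentration, 48 hours, 96-well format. Scoring: percent growth, with anything below 10 considered active.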 Unmarked numbers belong to inactive results. Calls of active or inactive are those of the source.

Test system: PC-3 prostate
Assay: NCI-60 one-dose screen, 48 h (100 = growth as untreated, 0 = no growth, -100 = all killed)
Settings: 10 µM unless noted

Row | SMILES | growth
1 | Cn1cc(-c2csc(-c3c[nH]c4ncccc34)n2)c2cc(F)cnc21 | 69.1%
2 | O=C(C(=O)N1CCOCC1)c1ccc(OC2OC(CO)C(O)C(O)C2O)cc1 (centres undefined) | 110%
3 | ClC1C2CC(c3ccccc32)C1Cl (centres undefined) | 104%
4 | CN(C)c1nc(N)nc(Cn2c(-c3nonc3N)nc3ccccc32)n1 | 82.6%
5 | Cc1nn(-c2ccc(Cl)cc2)c2nc3c(nc12)c(=O)oc1ccccc13 | 106%
6 | Cn1cc(-c2nc(-c3c[nH]c4ncc(F)cc34)cs2)c2cccnc21 | 104%
7 | Cc1ccc(C(O)C2=CC(=O)c3ccccc3C2=O)cc1 (centres undefined) | 89.4%
8 | NC(N)=N/N=C(/c1ccccc1)c1ccc(Cl)cc1 | 72.8%
9 | O=C(C(=O)N1CCCCC1)c1ccc(OC2OC(CO)C(O)C(O)C2O)cc1 (centres undefined) | 97.3%
10 | COc1cc2c(cc1OC)C1CCN3C(=O)CCC3N1CC2 (centres undefined) | 107%
11 | NNC(=O)C1CC2c3ccccc3C1c1ccccc12 (centres undefined) | 98.5%
12 | Nc1nc(Cl)c2[nH]cnc2n1 | 122%
13 | O=C(Nc1ccccc1Cl)c1cnc2ccc(C3CCNCC3)cn12 | 72.1%
14 | CC(C)[C@]12O[C@H]1[C@@H]1O[C@]13[C@]1(O[C@H]1C[C@H]1C4=C(CC[C@@]13C)C(=O)OC4)[C@@H]2OC(=O)CN(C)C | 19.6%
15 | O=NC1CC=CCC1c1ccccc1 (centres undefined) | 94%
16 | O=C1C2C3C=CC(O3)C2C(=O)N1Nc1ccccc1 (centres undefined) | 97.5%
17 | COc1ccc(-c2c3c(nn2-c2ccc(N)cc2)CCc2cnoc2-3)cc1OC | 64.3%
18 | Cn1c(N)c(N=O)c(=O)[nH]c1=O | 98.7%
19 | O=C(CSCC(=O)N/N=C/c1ccccc1O)N/N=C\c1ccccc1O | 25%

Row | SMILES | growth
20 | Oc1ccc(Cc2ccc(O)c(C3CC(c4ccc(Cl)cc4)=NN3)c2)cc1C1CC(c2ccc(Cl)cc2)=NN1 (centres undefined) | 23.8%
21 | CSc1nc2c(c(=O)n1C)C(c1ccccc1)C1=C(N2)/C(=C/c2ccccc2)CCC1 (centres undefined) | 48.1%
22 | CC(C)[C@H]1CC[C@H]2[C@@H](CC[C@H]3[C@](C)(CN)CCC[C@]23C)C1 | 65.1%
23 | COc1ccc(OC)c(/C=C/c2nc(=S)n(-c3ccc(Cl)cc3)[nH]2)c1 | 58.6%
24 | CC1SC(c2c(Cl)cccc2Cl)N(NC(=O)c2[nH]c3ccc(F)cc3c2-c2ccccc2)C1=O (centres undefined) | 32.2%
25 | COc1ccc(COC(C)=O)cc1 | 95.3%
26 | Clc1ccc(-n2cnc3c(Cl)ncnc32)cc1Cl | 110%
27 | COc1ccc2[nH]cc(/C=C3/C(=O)Nc4ccc(F)cc43)c2c1 | 76.4%
28 | O=C(CSc1nc2c(n1Nc1ccccc1)-c1ccccc1SC2)Nc1nc(-c2ccc(Cl)cc2)cs1 | 72.2%
29 | COc1cc(C2NC(c3ccc(Cl)cc3)C(C)C(=NC(=O)c3cnccn3)C2C)cc(OC)c1OC (centres undefined) | 88.8%
30 | O=C(c1ccccc1)c1ccccc1Cl | 96.1%
31 | Nc1nonc1-c1nc2ccccc2n1CC(=O)Nc1ccc2c(c1)COC2=O | 80%
32 | COc1ccc(/C=C(\C#N)c2ccccc2)cc1 | 83.3%
33 | Cn1cc(-c2csc(-c3cn(C)c4ncccc34)n2)c2cc(Br)cnc21 | 68.5%
34 | CC(c1cc(Cl)ccc1O)c1cc(Cl)ccc1O | 25.9%
35 | O=C1c2nsnc2C(=O)c2c(F)c(F)c(F)c(F)c21 | 7.59% (active)
36 | CCOC(=O)/C(=C/c1ccccc1)C(=O)c1ccccc1 | 80.6%
37 | COc1ccc(C2=NNC(c3cc(Cc4ccc(O)c(C5CC(c6ccc(OC)cc6)=NN5)c4)ccc3O)C2)cc1 (centres undefined) | 42.4%

Test system: SK-MEL-5 melanoma
Assay: as above
Settings: 10 µM unless noted

Row | SMILES | growth
38 | Cn1cc(-c2csc(-c3c[nH]c4ncccc34)n2)c2cc(F)cnc21 | 61.4%
39 | O=C(C(=O)N1CCOCC1)c1ccc(OC2OC(CO)C(O)C(O)C2O)cc1 (centres undefined) | 108%
40 | ClC1C2CC(c3ccccc32)C1Cl (centres undefined) | 113%
41 | CN(C)c1nc(N)nc(Cn2c(-c3nonc3N)nc3ccccc32)n1 | 86.9%
42 | Cc1nn(-c2ccc(Cl)cc2)c2nc3c(nc12)c(=O)oc1ccccc13 | 114%
43 | Cn1cc(-c2nc(-c3c[nH]c4ncc(F)cc34)cs2)c2cccnc21 | 97.9%
44 | Cc1ccc(C(O)C2=CC(=O)c3ccccc3C2=O)cc1 (centres undefined) | 97.7%
45 | NC(N)=N/N=C(/c1ccccc1)c1ccc(Cl)cc1 | 56.8%
46 | O=C(C(=O)N1CCCCC1)c1ccc(OC2OC(CO)C(O)C(O)C2O)cc1 (centres undefined) | 105%
47 | COc1cc2c(cc1OC)C1CCN3C(=O)CCC3N1CC2 (centres undefined) | 113%
48 | NNC(=O)C1CC2c3ccccc3C1c1ccccc12 (centres undefined) | 110%
49 | Nc1nc(Cl)c2[nH]cnc2n1 | 105%
50 | O=C(Nc1ccccc1Cl)c1cnc2ccc(C3CCNCC3)cn12 | 90.6%
51 | CC(C)[C@]12O[C@H]1[C@@H]1O[C@]13[C@]1(O[C@H]1C[C@H]1C4=C(CC[C@@]13C)C(=O)OC4)[C@@H]2OC(=O)CN(C)C | -20.1% (active)
52 | O=NC1CC=CCC1c1ccccc1 (centres undefined) | 108%
53 | O=C1C2C3C=CC(O3)C2C(=O)N1Nc1ccccc1 (centres undefined) | 109%
54 | COc1ccc(-c2c3c(nn2-c2ccc(N)cc2)CCc2cnoc2-3)cc1OC | 76%
55 | Cn1c(N)c(N=O)c(=O)[nH]c1=O | 102%
56 | O=C(CSCC(=O)N/N=C/c1ccccc1O)N/N=C\c1ccccc1O | 24%

Row | SMILES | growth
57 | Oc1ccc(Cc2ccc(O)c(C3CC(c4ccc(Cl)cc4)=NN3)c2)cc1C1CC(c2ccc(Cl)cc2)=NN1 (centres undefined) | 24.4%
58 | CSc1nc2c(c(=O)n1C)C(c1ccccc1)C1=C(N2)/C(=C/c2ccccc2)CCC1 (centres undefined) | 40%
59 | CC(C)[C@H]1CC[C@H]2[C@@H](CC[C@H]3[C@](C)(CN)CCC[C@]23C)C1 | 99.5%
60 | COc1ccc(OC)c(/C=C/c2nc(=S)n(-c3ccc(Cl)cc3)[nH]2)c1 | 32.5%
61 | CC1SC(c2c(Cl)cccc2Cl)N(NC(=O)c2[nH]c3ccc(F)cc3c2-c2ccccc2)C1=O (centres undefined) | 54.6%
62 | COc1ccc(COC(C)=O)cc1 | 108%
63 | Clc1ccc(-n2cnc3c(Cl)ncnc32)cc1Cl | 103%
64 | COc1ccc2[nH]cc(/C=C3/C(=O)Nc4ccc(F)cc43)c2c1 | 93.1%
65 | O=C(CSc1nc2c(n1Nc1ccccc1)-c1ccccc1SC2)Nc1nc(-c2ccc(Cl)cc2)cs1 | 88.1%
66 | COc1cc(C2NC(c3ccc(Cl)cc3)C(C)C(=NC(=O)c3cnccn3)C2C)cc(OC)c1OC (centres undefined) | 82.3%
67 | O=C(c1ccccc1)c1ccccc1Cl | 105%
68 | Nc1nonc1-c1nc2ccccc2n1CC(=O)Nc1ccc2c(c1)COC2=O | 77.8%
69 | COc1ccc(/C=C(\C#N)c2ccccc2)cc1 | 81%
70 | Cn1cc(-c2csc(-c3cn(C)c4ncccc34)n2)c2cc(Br)cnc21 | 79.3%
71 | CC(c1cc(Cl)ccc1O)c1cc(Cl)ccc1O | 7.93% (active)
72 | O=C1c2nsnc2C(=O)c2c(F)c(F)c(F)c(F)c21 | -61.1% (active)
73 | CCOC(=O)/C(=C/c1ccccc1)C(=O)c1ccccc1 | 66.5%
74 | COc1ccc(C2=NNC(c3cc(Cc4ccc(O)c(C5CC(c6ccc(OC)cc6)=NN5)c4)ccc3O)C2)cc1 (centres undefined) | 47.4%
